Source: PubChem
Sampled rows, rich in hits. Any-hit rate of the full collection: about 7%.
ADAM17 inh = inhibitors of human ADAM17. inhibition, % at 6.95 µM. P78536. hit rate 0.83% among 370,000. recombinant ADAM17, EDANS/DABCYL FRET peptide cleavage. AID 720648;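 active = inhibition above the mean of compounds lying between control limits plus 3 SD, set per campaign, cut at about 8.5% in these data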;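 note: 0% = DMSO-only wells as the low control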
NR3A LBD binder = modulators (binders) of human NR3A ligand-binding domain; hit rate 2.5% among 340,000; NR3A LBD differential scanning fluorimetry, Tm shift; 0% = protein alone, 100% = glycine-bound protein; AID 1259313; Tm shift relative to glycine control, % at 25 µM;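 active = melting temperature shift of at least 10% of the positive control shift, at one fixed dose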
proKLK7 act = activators of human kallikrein-7 zymogen; P49862; purified proKLK7, EDANS-DABCYL substrate fluorescence; 100% is mature enzyme control, 0% vehicle; activation, % at 7 µM; hit rate 0.9% among 370,000; AID 652039;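 active = activation above the mean of all tested compounds plus 3 SD, computed per campaign excluding outliers beyond control limits, cut at about 13% in these data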
Target sequence (P49862 whole entry, looked up): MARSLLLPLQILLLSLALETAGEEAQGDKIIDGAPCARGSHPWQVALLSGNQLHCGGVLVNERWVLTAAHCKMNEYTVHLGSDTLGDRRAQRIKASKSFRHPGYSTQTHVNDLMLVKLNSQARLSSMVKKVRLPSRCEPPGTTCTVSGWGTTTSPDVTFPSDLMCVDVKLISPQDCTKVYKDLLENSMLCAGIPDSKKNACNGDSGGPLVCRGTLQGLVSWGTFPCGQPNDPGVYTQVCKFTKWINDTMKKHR
AHR activator = human AHR activation | P35869 | AHR-responsive luciferase reporter cells, luminescence | activation, % at 5 µM | hit rate 2.5% among 320,000 | AID 2796; in the data active = activation above about 47%;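 note: 0% = vehicle wells and 100% = reference agonist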
ADAM10 inh = ADAM10 inhibition, QFRET primary screen | recombinant ADAM10, EDANS/DABCYL FRET peptide cleavage, 3 h | inhibition, % at 7 µM | hit rate 0.62% among 370,000;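 active = inhibition above a per-campaign cutoff equal to the mean of compounds falling between control-based bounds plus 3 SD, cut at about 20% in these data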;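 note: 0% = DMSO wells while the 100% control is not disclosed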
rCAG RNA binder = molecules binding r(CAG) RNA repeats; r(CAG) RNA repeat, TO-PRO-1 dye displacement fluorescence; inhibition, % at 3 µM; hit rate 1.3% among 370,000;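 active = inhibition above the plate cutoff, the mean of all test compounds on that plate plus 3 SD, cut at about 35% in these data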;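 note: 0% = DMSO alone and 100% = 100 µM mitoxantrone as full dye displacement; higher means more dye released from RNA so lower well fluorescence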
* hit, by the source's call; i = inactive; . = no result given.

SMILES	ADAM17 inh	NR3A LBD binder	proKLK7 act	AHR activator	ADAM10 inh	rCAG RNA binder
CCOC(=O)c1csc(NC(=O)C2CCCN(S(=O)(=O)c3ccccc3[N+](=O)[O-])C2)n1 (stereo not drawn)	-1	.	0	.	-3	3
CC(C)OC(=O)c1ccc2ccc(-c3ccccc3)nc2c1	-3	.	0	.	-12	1
COC(=O)[C@]12C[C@H](CC(=O)NCc3cccs3)C(=O)N(Cc3cccc4ccccc34)C1=C[C@H](C(C)C)O[C@@H]2C1CC1	8	.	0	.	19	5
O=C(CCCN1C(=O)/C(=C\c2ccccc2)SC1=S)Nc1ccc(O)cc1	5	6	0	-3	24*	8
COc1cccc(-c2sc3ccc(OC)cc3c2C#CC2(O)CCCCC2)c1	-21	-10	-4	8	-64	12
CCC(C)(C)c1ccc(Oc2ccc(N)cc2)cc1	-1	-9	-1	.	1	-4
O=C(N/N=C/c1cccc(O)c1)c1cc(-c2ccc3c(c2)OCO3)n[nH]1	1	32*	0	117*	3	8
O=C(Cn1nnc(N2CCCCC2)n1)NN=Cc1ccccc1O	-8	.	-38	.	-52	5
CNC(C)C#Cc1ccc2c(=O)c3c(OC)cccc3oc2c1 (stereo not drawn)	.	.	.	97*	.	.
N#CC1=C(N)Oc2cc(N)ccc2C1c1ccc(F)cc1 (stereo not drawn)	-13	-5	3	-1	-56	18
Cc1ccc(NC(=S)NCc2cccs2)cc1	-2	0	0	8	-4	-2
COc1ccc(-c2cn3cccnc3n2)cc1NC(=O)C(C)C	-153	.	8	49*	i	3
O=C(OCC(=O)N1CCN(C(=O)c2ccco2)CC1)c1cc(-c2ccco2)nc2ccccc12	.	-1	.	8	.	.
CSc1ccc(C2Nc3cccc4cccc(c34)N2)cc1	-4	8	0	31	-10	11
CCn1nc(NC(=O)c2cccnc2)c2cc3cccc(C)c3nc21	-6	0	0	68*	-5	4
O=C(Nc1nnc(Cc2ccc([N+](=O)[O-])cc2)s1)Nc1ccccc1F	2	-6	0	6	-1	10
CCCc1cc(=O)oc2cc(OCC(=O)Nc3ccc(S(N)(=O)=O)cc3)ccc12	-8	1	0	0	-11	16
CC1(C(=O)NS(=O)(=O)c2cccc(C#N)c2)CCN1C(=O)Cc1ccccc1 (stereo not drawn)	-5	.	0	.	-13	1
COc1ccc2oc(C(=O)Nc3ccccn3)c(C)c2c1	-11	0	1	72*	-54	5
Nc1ccc(C(=O)N/N=C/c2cn(Cc3cccc(F)c3)c3ccccc23)cc1	-2	18*	-1	.	-16	9
COc1ccc(N=NC2=C(O)CC(C)(C)CC2=O)c(OC)c1	4	1	0	6	1	-14
O=C(c1cccs1)N1CCN(c2ncc(C(F)(F)F)cc2Cl)CC1	0	11*	1	-14	4	-9
Cc1ncoc1C(=O)N1CCCC(N2CCN(c3cccc(C(F)(F)F)c3)CC2)C1 (stereo not drawn)	-2	-1	0	55*	9	-7
O=C(Nc1cccc(-c2cn3ccccc3n2)c1)C1CC1	-33	-6	1	65*	-182	-2
Cc1cc2nc(-c3ccccc3)c(Cc3cccc(F)c3)n2c(C)c1Br	-4	.	0	.	-3	30
SMILES	ADAM17 inh	NR3A LBD binder	proKLK7 act	AHR activator	ADAM10 inh	rCAG RNA binder
COc1ccc(C(=O)C2(C(=O)NCCO)CC(c3ccccn3)=NO2)cc1 (stereo not drawn)	-2	.	0	.	-1	0
Cc1ccc(-n2nc(C)c(NC(=O)CCl)c2C)cc1C	-4	-9	-1	52*	-7	-1
Cc1ccc(C(=O)Nc2ccccc2C(=O)NC(CC(=O)O)C(=O)O)cc1 (stereo not drawn)	3	2	0	16	12	6
Cc1ccc(C(=O)Nc2ccncc2)cc1[N+](=O)[O-]	-3	2	0	-2	-9	0
Cc1cc2nc(-c3ccccc3)c(Cc3cccc(Cl)c3)n2c(C)c1Br	-4	.	0	.	6	52*
COc1cc(NC(=O)c2cccs2)c(OC)cc1NC(=O)c1cccs1	.	-1	.	57*	.	.
CC1=Nc2ccccc2/C1=C/c1c(C)[nH]c2ccccc12	.	0	.	.	.	.
Cn1c(C(=O)NC2CCCCC2)cc2c(=O)n(C)c3ccccc3c21	0	-4	0	3	-6	5
Cc1cc(C)c2cc(C(=O)Nc3ccccc3)[nH]c2c1	1	1	0	47*	12	5
O=C(NC1CC1)C1=C[C@@H](c2c[nH]c3ccccc23)C[C@@H](OCc2ccc(CO)cc2)O1	-5	1	0	76*	-11	5
CCc1noc(C)c1C(=O)Nc1nc2c(F)cc(F)cc2s1	1	0	1	61*	0	7
COc1ccc(NC(=O)CC2C(=O)N(C)C(=S)N2Cc2ccc3c(c2)OCO3)cc1 (stereo not drawn)	-2	14*	1	1	2	5
Cc1c(Cc2ccccc2)c(=O)oc2c(C)c(OCc3nn[nH]n3)ccc12	-189	-18	-5	0	-483	59*
O=C(Nc1ccccc1)c1ccc2nc(-c3ccco3)c(-c3ccco3)nc2c1	2	-19	0	-4	6	74*
C/C(=N\NC(=O)c1cc2ccccc2cc1O)c1ccc2c(c1)OCO2	-1	8	0	5	-5	29
O=C(Nc1cc(Br)c(O)c(Br)c1)c1cccc(NC(=O)c2ccco2)c1	-5	23*	0	6	-1	10
O=C(O)c1cc(-c2ccc3ccccc3n2)nc2ccccc12	-1	.	0	12	0	2
COc1ccc(NC(=O)CSc2nnc(NC(=O)c3ccc(S(=O)(=O)N4CCOCC4)cc3)s2)cc1	-5	31*	1	3	-5	2
COC(=O)[C@]12C[C@H](CC(=O)NCc3ccccc3)C(=O)N(Cc3ccccc3)C1=C[C@H](C(C)(C)C)O[C@@H]2C	3	.	0	.	4	1
Cc1cc(NC(=O)Cn2nnc(-c3ccccc3N)n2)no1	2	26*	1	5	2	0
COc1ccc(C2CC(c3ccccc3Br)=NN2c2ccc(S(N)(=O)=O)cc2)cc1 (stereo not drawn)	-340	14*	-115	.	i	13
CN1CCN(c2ncnc3c2ncn3[C@H]2CN(Cc3ccc(F)cc3)C[C@@H](CO)O2)CC1	-2	.	-1	.	5	1
Nc1ccccc1C=C1Cc2ccccc2C1=O	-7	2	0	.	-15	1
CCOc1ccc(C(=O)Nc2ccc(N3CCN(C)CC3)cc2)cc1Br	1	0	0	57*	7	-6
CN1CCN(C(c2ccc(Br)cc2)c2cc(Cl)c3cccnc3c2O)CC1 (stereo not drawn)	20*	34*	0	10	24*	9
CCOc1ccc(C(=O)Nc2nnc(S(=O)(=O)Nc3ccccc3C)s2)cc1	-1	-4	0	10	-4	31
CN1C(=O)/C(=C/c2ccccc2OCc2ccc(F)cc2)N(C)C1=S	2	-11	1	78*	7	2
